An excerpt weighted towards active compounds, which were near 4.1% of everything screened.
LEDGF integ inh – blockers of LEDGF/p75-dependent integrase strand transfer – biochemical, TR-FRET, high throughput, primary screen; HIV-1 integrase (with human LEDGF/p75); TR-FRET IN-LEDGF/p75 DNA integration, Eu/Cy5; inhibition, % at 3.7 µM; 0.64% of 370,000 active; AID 743269, 2014;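 active = inhibition above the screen-wide mean plus 3 SD, cut at about 13% in these data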;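 note: signal is the Cy5 over europium emission ratio at 671 and 618 nm; 0% = plate median of compound wells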
rCAG RNA binder – binders of r(CAG) RNA repeats, primary screen, biochemical, fluorescence; inhibition, % at 3 µM; 1.3% of 370,000 active; r(CAG) RNA repeat, TO-PRO-1 dye displacement fluorescence;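 active = inhibition above the plate cutoff, the mean of all test compounds on that plate plus 3 SD, cut at about 35% in these data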;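 note: 0% = DMSO alone and 100% = 100 µM mitoxantrone as full dye displacement; higher means more dye released from RNA so lower well fluorescence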
MBD2 inh – inhibitors of MBD2 binding to methylated DNA, primary screen, biochemical, TR-FRET, DNA-binding domain, human. Methyl-CpG-binding domain protein 2 (Homo sapiens), Q9UBB5. MBD2 binding to methylated oligonucleotide. inhibition, % at 4.4 µM. 0.31% of 370,000 active. AID 686964, 2013; in the data active = inhibition above about 13%
ABHD5 PLIN5 PPI – ABHD5-PLIN5 interaction inhibitors, primary screen, cell lysate, split luciferase complementation, luminescence; Split G. princeps luciferase complementation, 4 h; inhibition, % at 4 µM; 0.78% of 360,000 active; Perilipin-5 (Homo sapiens) + 1-acylglycerol-3-phosphate O-acyltransferase ABHD5 (Homo …;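 active = inhibition above the mean inhibition across every tested compound plus 3 SD, cut at about 22% in these data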;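 note: 0% = DMSO only wells and the 100% control is not disclosed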
PRMT1 inh – PRMT1 methyltransferase inhibitors, primary screen, biochemical, fluorescence polarization | 1.3% of 370,000 active | AID 652257, 2013 | recombinant PRMT1, activity-based probe fluorescence polarization | Protein arginine N-methyltransferase 1 (Homo sapiens), Q99873 | inhibition, % at 2.79 µM;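 active = inhibition above about 21% made by adding two undisclosed values, limit read from the data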
UHRF1 MBD2 ctr – UHRF1 methylated DNA binding inhibitors, primary screen, counter-screen for MBD2 inhibitor project, biochemical, TR-FRET, human UHRF1, single concentration; E3 ubiquitin-protein ligase UHRF1 (Homo sapiens), Q96T88; UHRF1 binding to methylated oligo; inhibition, % at 4.4 µM; 0.75% of 370,000 active; in the data active = inhibition above about 21%;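 note: UHRF1 SRA domain binding a hemimethylated CpG hairpin DNA probe; 0% = median of test compound wells and 100% = reference inhibitor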
ABHD5 PLIN5 conf – ABHD5-PLIN5 interaction inhibitors, confirmation, biochemical, luminescence; 67% of 2,200 active; inhibition, % at 4 µM; shares compounds with ABHD5 PLIN5 PPI; in the data active = inhibition above about 23%;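 note: 0% = DMSO vehicle wells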
HNF4 counter – HNF4 dimerization inhibitors, counter-screen for ABHD5-PLIN5 interaction inhibitor project, biochemical, split-luciferase complementation, luminescence; inhibition, % at 4 µM; AID 651674, 2012; shares compounds with ABHD5 PLIN5 PPI; 77% of 2,200 active;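 active = mean inhibition across replicate wells exceeding the computed hit threshold, cut at about 13% in these data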;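 note: light from luciferase halves that rejoin when HNF4 fusion proteins dimerize; 0% = DMSO only wells and the 100% control is not given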
Starred values were filed as active, the others as inactive; . = no result shown.

SMILES	LEDGF integ inh	rCAG RNA binder	MBD2 inh	ABHD5 PLIN5 PPI	PRMT1 inh	UHRF1 MBD2 ctr	ABHD5 PLIN5 conf	HNF4 counter
Cc1ccc(NC(=O)CN2C(=O)S/C(=C\c3cc(C)n(C)c3C)C2=O)cc1	3	13	0	0	2	-4	.	.
Cc1ccc(-c2cc(C(=O)Nc3ccc(S(=O)(=O)Nc4nc(C)cc(C)n4)cc3)c3ccccc3n2)cc1	3	8	0	3	2	2	.	.
O=C(Nc1ccc(Cl)cc1)/C(=C/c1cccc(O)c1)c1nc2ccccc2s1	-6	15	-4	30*	-2	-4	86*	61*
O=C(C1CCCO1)N1CCN(Cc2c(O)ccc3ccccc23)CC1 (configuration not stated)	-1	-2	-4	41*	23*	-1	72*	102*
COc1cccc(C2NC(=S)N(Cc3ccc(Br)cc3)C(C)=C2C(C)=O)c1 (configuration not stated)	0	3	1	.	0	0	.	.
CCC(C)NCCOCCOc1ccc(Cl)c2ccccc12 (configuration not stated)	-1	3	0	30*	1	0	15	1
C=CCN1C(=O)c2n[nH]c(COC)c2C1c1ccc(F)cc1 (configuration not stated)	0	-1	2	.	3	-1	.	.
O=C(NCCCN1CCOCC1)c1sc2cc([N+](=O)[O-])ccc2c1Cl	.	.	.	24*	.	.	5	66*
CSc1ccc2c(c1)C(N1CCN(C)CC1)Cc1ccc(F)cc1S2 (configuration not stated)	-1	-1	0	26*	1	-2	18	3
C[C@H](CO)N1C[C@H](C)[C@@H](CN(C)Cc2ccc(C(=O)Nc3ccccc3N)cc2)Oc2c(NC(=O)C3CCCCC3)cccc2C1=O	-1	-1	1	72*	1	-1	1	3
CC(C)C[C@@H]1COc2cc(N3CCCC3)ccc2S(=O)(=O)N1	1	3	5	.	2	5	.	.
O=C(c1nnsc1S(=O)(=O)c1ccc(Cl)cc1)N1CCOCC1	6	-4	-4	51*	7	3	73*	71*
C[N+](C)(C)CCC(=O)N1C/C(=C/c2ccccc2)C(=O)/C(=C\c2ccccc2)C1	-1	5	5	92*	2	-2	100*	100*
C/C=C/c1ccccc1OCCCN1CCC(C(O)(c2ccccc2)c2ccccc2)CC1	6	0	-2	.	-9	-1	.	.
O=C(COc1ccccc1)Nc1nnc(S(=O)(=O)N2CCCCC2)s1	1	10	-6	-2	-1	-3	.	.
O=[N+]([O-])c1cc2c(ccc3occc32)o1	0	9	-2	.	-1	-4	.	.
Cc1cc2nc(-c3ccc(F)cc3)c(Cc3ccccc3)n2c(C)c1Br	1	4	2	-22	1	0	.	.
O=c1c2c(-c3ccccc3)csc2nc2c3ccccc3c(NCCN3CCOCC3)nn12	1	7	4	23*	6	-21	11	5
CC1C/C(=C/c2cccn2C)C(=O)/C(=C/c2cccn2C)C1 (configuration not stated)	10	-28	-7	42*	10	-1	18	54*
Cc1cc(=O)[nH]c(SCC(=O)Nc2cccc(Cl)c2F)n1	4	4	-3	.	-2	2	.	.
CCOc1cc(CNCCO)cc(Br)c1OCc1ccccc1Cl	-1	-1	-1	28*	3	-2	12	0
O=C(C=C=Nc1ccccc1)C(=O)N=C=Cc1ccccc1	3	3	-2	73*	5	0	96*	99*
COc1ccc(N/N=C(\C#N)C(=N)SCc2ccccc2)cc1	7	5	-6	39*	9	2	38*	37*
Cc1cc(-c2ccccc2)nc2oc3c(c12)NC(=O)CN(c1ccccc1)C3=O	-6	0	2	7	1	-2	.	.
COC(=O)[C@]12C[C@H](CC(=O)NCc3cccs3)C(=O)N(Cc3cccc4ccccc34)C1=C[C@H](C(C)C)O[C@@H]2C1CC1	-5	5	-3	.	-3	1	.	.
CC[C@@H](C)[C@@H]1CN([C@@H](C)CN2CCC[C@H]2CN2C(N)=NC[C@@H]2Cc2ccccc2)C(=N)N1CCc1ccc(Cl)c(Cl)c1	.	.	.	34*	.	.	17	5
COc1ccc(/C=C2\CC3(OC(=O)c4ccccc4)CCCN2C3)cc1 (configuration not stated)	3	-1	-3	.	-2	4	.	.
CC1CC(C)(C)N2C(=O)C3(Nc4ccccc4S3)c3cccc1c32 (configuration not stated)	.	.	.	-18	.	.	.	.
CCOC(=O)c1sc(N2C(=O)C(O)=C(C(=O)c3ccc(C)o3)C2c2ccc(OC)c(OC)c2)nc1C (configuration not stated)	0	33	1	-20	-1	-1	.	.

Bioassay records (PubChem BioAssay)
